The target in assay [1] is Mitogen-activated protein kinase 3 (Homo sapiens) (UniProt P27361). The following applies: at 1 µM.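 Further: values are mean percent inhibition of MAPK3.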
Assay [2] addresses SRSF protein kinase 3 (Homo sapiens) (UniProt Q9UPE1). Conditions: at 0.1 µM.
Assay [3] has the same target. The following applies: at 1 µM.
Assay [4] addresses Mitogen-activated protein kinase 14 (Homo sapiens) (UniProt Q16539). Conditions: at 0.1 µM.
Assay [5] shares this target. The following applies: at 1 µM.
Assay [6] concerns the target Mitogen-activated protein kinase 11 (Homo sapiens) (UniProt Q15759). The following applies: at 0.1 µM.
Assay [7] has the same target. The following applies: at 1 µM.
The target in assay [8] is T1, Mitogen-activated protein kinase 13 (Homo sapiens) (UniProt O15264).
T1 sequence (whole entry): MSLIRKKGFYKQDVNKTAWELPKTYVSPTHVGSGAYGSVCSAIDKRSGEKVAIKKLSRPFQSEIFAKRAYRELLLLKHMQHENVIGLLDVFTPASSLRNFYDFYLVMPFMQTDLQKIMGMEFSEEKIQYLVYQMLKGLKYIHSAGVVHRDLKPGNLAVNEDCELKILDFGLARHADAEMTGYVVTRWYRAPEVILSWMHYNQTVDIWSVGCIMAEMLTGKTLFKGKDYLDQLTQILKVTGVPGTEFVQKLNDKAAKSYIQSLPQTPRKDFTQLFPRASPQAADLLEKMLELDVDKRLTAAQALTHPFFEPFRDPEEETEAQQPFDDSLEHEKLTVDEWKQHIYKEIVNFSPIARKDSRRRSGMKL
Conditions: at 0.1 µM.

For assay [9], the target named is T1, Mitogen-activated protein kinase 13 (Homo sapiens). The following applies: at 1 µM.
For assay [10], the target named is T2, Mitogen-activated protein kinase 12 (Homo sapiens) (UniProt P53778).
T2 sequence (whole entry): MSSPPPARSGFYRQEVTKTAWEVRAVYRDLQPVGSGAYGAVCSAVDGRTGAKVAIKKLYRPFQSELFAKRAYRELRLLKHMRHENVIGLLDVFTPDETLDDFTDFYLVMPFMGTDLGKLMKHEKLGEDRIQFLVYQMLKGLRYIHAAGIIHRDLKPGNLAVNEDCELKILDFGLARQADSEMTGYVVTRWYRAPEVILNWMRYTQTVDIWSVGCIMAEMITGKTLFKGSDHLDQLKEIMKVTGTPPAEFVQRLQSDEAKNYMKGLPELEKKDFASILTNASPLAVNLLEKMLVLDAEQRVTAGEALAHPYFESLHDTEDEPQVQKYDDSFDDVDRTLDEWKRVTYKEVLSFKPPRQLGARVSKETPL
The following applies: at 0.1 µM.

Assay [11] addresses T2, Mitogen-activated protein kinase 12 (Homo sapiens). Conditions: at 1 µM.
In assay [12] the target is SRSF protein kinase 1 (Homo sapiens) (UniProt Q96SB4). The following applies: at 0.1 µM.
SRSF protein kinase 1 (Homo sapiens), sequence (Q96SB4 whole entry): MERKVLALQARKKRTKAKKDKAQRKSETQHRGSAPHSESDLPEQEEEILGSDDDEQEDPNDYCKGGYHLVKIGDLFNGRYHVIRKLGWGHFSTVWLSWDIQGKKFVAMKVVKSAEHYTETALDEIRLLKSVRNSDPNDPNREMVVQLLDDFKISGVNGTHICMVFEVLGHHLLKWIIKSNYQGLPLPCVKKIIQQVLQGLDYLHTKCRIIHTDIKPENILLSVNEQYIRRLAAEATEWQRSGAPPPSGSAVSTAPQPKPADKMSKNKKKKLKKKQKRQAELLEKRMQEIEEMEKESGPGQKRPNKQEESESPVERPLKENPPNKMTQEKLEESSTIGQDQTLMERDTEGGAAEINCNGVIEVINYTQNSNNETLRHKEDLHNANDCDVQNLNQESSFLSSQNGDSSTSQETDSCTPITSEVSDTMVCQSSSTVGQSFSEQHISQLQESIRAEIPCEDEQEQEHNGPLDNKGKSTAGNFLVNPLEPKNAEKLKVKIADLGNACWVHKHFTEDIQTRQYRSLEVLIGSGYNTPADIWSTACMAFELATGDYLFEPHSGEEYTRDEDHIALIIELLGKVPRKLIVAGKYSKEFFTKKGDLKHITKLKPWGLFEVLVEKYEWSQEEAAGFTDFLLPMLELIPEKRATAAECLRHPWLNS
For assay [13] the target is unchanged. The following applies: at 1 µM.
Assay [14] addresses Phosphatidylinositol 4,5-bisphosphate 3-kinase catalytic subunit alpha isoform (Homo sapiens) (UniProt P42336). Conditions: at 0.1 µM.
The target is the same in assay [15]. Conditions: at 1 µM.
In assay [16] the target is T3, Phosphatidylinositol 4,5-bisphosphate 3-kinase catalytic subunit delta isoform (Homo sapiens) (UniProt O00329).
T3 sequence (whole entry): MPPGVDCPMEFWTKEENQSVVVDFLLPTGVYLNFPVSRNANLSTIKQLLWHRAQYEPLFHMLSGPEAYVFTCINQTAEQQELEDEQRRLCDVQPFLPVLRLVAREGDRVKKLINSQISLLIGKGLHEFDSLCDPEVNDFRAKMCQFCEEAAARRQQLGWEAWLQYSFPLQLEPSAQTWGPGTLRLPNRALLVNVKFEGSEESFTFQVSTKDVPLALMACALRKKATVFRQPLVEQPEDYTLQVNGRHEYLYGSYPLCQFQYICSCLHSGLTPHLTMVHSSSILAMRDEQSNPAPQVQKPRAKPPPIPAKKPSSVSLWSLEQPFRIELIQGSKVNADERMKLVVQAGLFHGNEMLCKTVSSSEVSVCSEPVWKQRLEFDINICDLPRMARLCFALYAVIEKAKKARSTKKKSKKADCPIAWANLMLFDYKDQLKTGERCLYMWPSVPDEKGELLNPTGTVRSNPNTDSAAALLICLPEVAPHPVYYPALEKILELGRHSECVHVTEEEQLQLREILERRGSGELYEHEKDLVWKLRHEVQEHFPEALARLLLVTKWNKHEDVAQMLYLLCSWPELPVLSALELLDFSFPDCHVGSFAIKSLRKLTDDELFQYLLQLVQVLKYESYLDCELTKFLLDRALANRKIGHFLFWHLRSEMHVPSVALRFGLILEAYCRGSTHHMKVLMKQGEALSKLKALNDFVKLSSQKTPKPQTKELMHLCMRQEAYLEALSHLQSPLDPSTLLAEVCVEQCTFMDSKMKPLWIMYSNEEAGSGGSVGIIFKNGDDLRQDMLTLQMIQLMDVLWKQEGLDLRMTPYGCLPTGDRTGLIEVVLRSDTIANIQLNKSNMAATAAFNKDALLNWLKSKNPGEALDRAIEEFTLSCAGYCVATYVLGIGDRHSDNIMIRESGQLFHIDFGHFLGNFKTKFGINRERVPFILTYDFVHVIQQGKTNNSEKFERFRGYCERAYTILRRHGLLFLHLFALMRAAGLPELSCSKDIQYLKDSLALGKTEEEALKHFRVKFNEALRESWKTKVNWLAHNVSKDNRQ
Conditions: at 0.1 µM.

Assay [17] addresses T3, Phosphatidylinositol 4,5-bisphosphate 3-kinase catalytic subunit delta isoform (Homo sapiens). Conditions: at 1 µM.
The target in assay [18] is Phosphatidylinositol 4-kinase beta (Homo sapiens) (UniProt Q9UBF8). Conditions: at 0.1 µM.
Phosphatidylinositol 4-kinase beta (Homo sapiens), sequence (Q9UBF8 2-816 limits assumed): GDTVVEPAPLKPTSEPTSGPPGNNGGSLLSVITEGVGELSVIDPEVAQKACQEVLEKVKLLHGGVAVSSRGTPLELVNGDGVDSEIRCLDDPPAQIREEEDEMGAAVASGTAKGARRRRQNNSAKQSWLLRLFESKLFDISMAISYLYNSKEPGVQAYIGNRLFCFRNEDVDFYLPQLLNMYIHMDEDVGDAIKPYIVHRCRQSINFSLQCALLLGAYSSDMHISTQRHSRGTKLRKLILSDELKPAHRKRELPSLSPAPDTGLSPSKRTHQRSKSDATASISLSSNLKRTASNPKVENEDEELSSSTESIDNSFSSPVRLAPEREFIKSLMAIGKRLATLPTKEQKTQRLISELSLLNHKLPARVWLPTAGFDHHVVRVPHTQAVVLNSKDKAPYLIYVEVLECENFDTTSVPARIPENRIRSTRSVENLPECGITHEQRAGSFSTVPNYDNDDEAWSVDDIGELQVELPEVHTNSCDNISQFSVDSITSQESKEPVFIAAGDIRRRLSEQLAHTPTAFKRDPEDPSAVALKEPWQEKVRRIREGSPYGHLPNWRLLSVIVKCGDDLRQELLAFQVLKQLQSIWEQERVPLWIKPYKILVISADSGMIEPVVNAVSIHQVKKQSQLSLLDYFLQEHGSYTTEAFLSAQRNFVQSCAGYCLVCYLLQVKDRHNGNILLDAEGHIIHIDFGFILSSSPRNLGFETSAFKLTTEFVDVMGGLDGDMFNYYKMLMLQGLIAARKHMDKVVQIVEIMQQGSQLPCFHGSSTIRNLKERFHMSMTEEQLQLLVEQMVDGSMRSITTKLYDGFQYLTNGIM
Assay [19] shares this target. Conditions: at 1 µM.
For assay [20], the target named is Sphingosine kinase 1 (Homo sapiens) (UniProt Q9NYA1). The following applies: at 0.1 µM.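 Further: mean percent inhibition of SPHK1 activity, measured within the GSK PKIS screening panel.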
Sphingosine kinase 1 (Homo sapiens), sequence (Q9NYA1 whole entry): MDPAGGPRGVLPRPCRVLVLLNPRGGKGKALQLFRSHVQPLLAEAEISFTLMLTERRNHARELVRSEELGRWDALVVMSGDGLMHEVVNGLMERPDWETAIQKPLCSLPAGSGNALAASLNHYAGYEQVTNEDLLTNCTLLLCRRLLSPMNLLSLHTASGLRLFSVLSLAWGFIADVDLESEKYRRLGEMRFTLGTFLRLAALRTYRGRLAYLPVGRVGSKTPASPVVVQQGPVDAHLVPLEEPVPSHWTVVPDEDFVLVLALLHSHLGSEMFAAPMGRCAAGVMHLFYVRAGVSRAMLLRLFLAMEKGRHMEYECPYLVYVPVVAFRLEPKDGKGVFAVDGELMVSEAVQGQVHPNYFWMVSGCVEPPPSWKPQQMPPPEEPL

Usually inhibition stands for the change of the read-out against control, counted positive when it falls.

Mitogen-activated protein kinase 3 (Homo sapiens), sequence (P27361 whole entry): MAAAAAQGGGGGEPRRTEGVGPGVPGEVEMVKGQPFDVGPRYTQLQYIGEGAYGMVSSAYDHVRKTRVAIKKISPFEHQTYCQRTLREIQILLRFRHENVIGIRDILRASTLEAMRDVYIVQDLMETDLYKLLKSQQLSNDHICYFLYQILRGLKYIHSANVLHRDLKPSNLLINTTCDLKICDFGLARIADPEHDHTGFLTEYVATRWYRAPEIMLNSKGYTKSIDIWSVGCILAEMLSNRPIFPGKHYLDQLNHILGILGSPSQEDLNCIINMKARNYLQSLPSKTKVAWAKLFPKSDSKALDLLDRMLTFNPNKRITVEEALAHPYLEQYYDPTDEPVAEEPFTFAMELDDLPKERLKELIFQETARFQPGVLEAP
Phosphatidylinositol 4,5-bisphosphate 3-kinase catalytic subunit alpha isoform (Homo sapiens), sequence (P42336 whole entry, canonical isoform): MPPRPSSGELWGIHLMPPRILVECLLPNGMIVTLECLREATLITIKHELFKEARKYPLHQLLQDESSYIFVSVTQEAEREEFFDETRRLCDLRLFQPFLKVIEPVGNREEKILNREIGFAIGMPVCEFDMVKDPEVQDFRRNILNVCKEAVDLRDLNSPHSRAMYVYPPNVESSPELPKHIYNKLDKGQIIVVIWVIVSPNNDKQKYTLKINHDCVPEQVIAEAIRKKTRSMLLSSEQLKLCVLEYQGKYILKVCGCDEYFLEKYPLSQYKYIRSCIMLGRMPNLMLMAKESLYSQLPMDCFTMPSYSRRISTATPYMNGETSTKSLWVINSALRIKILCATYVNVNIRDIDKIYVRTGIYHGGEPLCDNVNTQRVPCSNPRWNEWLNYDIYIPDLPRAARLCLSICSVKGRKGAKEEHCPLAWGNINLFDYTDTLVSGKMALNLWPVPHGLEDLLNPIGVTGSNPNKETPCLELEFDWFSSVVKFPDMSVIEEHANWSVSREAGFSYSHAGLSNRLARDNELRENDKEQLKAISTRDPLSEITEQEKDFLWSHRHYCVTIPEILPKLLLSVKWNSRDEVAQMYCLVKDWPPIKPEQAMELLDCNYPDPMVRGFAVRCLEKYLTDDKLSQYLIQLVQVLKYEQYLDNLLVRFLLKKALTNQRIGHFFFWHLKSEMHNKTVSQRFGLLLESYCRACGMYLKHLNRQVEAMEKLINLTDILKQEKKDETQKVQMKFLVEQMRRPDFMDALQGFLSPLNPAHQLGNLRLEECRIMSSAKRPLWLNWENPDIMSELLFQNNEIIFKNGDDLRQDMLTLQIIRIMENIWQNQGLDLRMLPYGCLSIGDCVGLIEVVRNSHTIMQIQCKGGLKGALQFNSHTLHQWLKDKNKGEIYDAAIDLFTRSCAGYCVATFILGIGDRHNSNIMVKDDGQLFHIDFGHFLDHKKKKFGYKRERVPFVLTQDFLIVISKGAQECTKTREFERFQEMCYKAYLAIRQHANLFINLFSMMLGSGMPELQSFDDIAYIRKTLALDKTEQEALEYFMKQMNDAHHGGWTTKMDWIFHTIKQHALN
Mitogen-activated protein kinase 14 (Homo sapiens), sequence (Q16539 whole entry): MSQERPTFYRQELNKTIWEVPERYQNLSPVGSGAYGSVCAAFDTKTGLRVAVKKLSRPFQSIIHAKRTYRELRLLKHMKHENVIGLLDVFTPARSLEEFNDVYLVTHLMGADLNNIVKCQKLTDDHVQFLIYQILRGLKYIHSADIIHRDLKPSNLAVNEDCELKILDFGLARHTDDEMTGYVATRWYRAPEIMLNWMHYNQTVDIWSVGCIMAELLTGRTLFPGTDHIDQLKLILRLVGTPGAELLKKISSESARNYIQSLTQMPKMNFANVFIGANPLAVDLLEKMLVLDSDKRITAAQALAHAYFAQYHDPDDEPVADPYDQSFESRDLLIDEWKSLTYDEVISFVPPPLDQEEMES
SRSF protein kinase 3 (Homo sapiens), sequence (Q9UPE1 whole entry): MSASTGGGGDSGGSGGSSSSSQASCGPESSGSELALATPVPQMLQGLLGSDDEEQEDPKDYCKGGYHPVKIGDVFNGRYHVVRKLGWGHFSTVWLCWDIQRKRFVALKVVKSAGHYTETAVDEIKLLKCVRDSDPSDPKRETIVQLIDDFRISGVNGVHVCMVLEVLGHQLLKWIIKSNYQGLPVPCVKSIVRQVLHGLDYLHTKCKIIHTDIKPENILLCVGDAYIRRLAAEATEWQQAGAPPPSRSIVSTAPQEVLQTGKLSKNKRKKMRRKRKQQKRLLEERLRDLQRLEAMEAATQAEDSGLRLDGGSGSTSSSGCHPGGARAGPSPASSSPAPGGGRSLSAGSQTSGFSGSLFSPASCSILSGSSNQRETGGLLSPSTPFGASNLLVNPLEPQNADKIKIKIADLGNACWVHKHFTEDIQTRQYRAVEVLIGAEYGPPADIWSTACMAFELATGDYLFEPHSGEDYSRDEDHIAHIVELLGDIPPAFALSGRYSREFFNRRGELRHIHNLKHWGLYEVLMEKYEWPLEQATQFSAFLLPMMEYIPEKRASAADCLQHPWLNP
Mitogen-activated protein kinase 11 (Homo sapiens), sequence (Q15759 whole entry): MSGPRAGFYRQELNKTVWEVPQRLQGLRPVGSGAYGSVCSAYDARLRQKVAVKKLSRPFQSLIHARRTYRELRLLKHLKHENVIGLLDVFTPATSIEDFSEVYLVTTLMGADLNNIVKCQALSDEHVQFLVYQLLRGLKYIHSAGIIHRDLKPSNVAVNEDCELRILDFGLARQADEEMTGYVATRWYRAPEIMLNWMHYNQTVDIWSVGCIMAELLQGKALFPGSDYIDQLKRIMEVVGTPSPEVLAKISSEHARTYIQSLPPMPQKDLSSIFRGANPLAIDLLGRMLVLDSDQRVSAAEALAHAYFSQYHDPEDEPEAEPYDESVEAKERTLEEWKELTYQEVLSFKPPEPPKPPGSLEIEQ

For the molecule `CS(=O)(=O)CCNCc1nc(-c2ccc3ncnc(Nc4ccc(F)c(Cl)c4)c3c2)cs1`, the inhibition came to 3.66% in assay [1]; 2.2% in assay [2]; 1.52% in assay [3]; 2.36% in [4]; 5.56% in assay [5]; 2.75% in assay [6]. In addition, the inhibition in [7] is 5.6%; in assay [8], 2.57%; in assay [9], 1.21%; in assay [10], 0.83%; in assay [11] it was 1.73%; in assay [12], -0.47%. Further, the inhibition stood at 1.62% in assay [13]; 1.55% in assay [14]; 16.8% in [15]; 1.95% in [16]; 5.42% in assay [17]; 6.61% in assay [18]. In addition, the inhibition was 5.06% in assay [19] and -0.56% in assay [20].

Regarding `COc1cc(C=NNc2ncnc3c2cnn3-c2ccccc2)ccc1O`, the inhibition worked out at 1.84% in assay [1]; 2.22% in [2]; 4.19% in [3]; 4.51% in [4]; 10.7% in assay [5]; 3.59% in assay [6]. Further, the inhibition in assay [7] is 9.09%; in [8] it was 3.08%; in [9] it was 7.17%; in [10] it was 1.85%; in [11] it was 5.79%; in assay [12] it was -0.73%. Besides, the inhibition was 0.63% in assay [13]; 6.59% in [14]; 15.9% in assay [15]; 8.17% in assay [16]; 18% in assay [17]; -0.81% in [18]. The inhibition in assay [19] was -0.12%; in assay [20] it was -0.86%.

Take `NS(=O)(=O)c1ccc(N/N=C2\C(=O)Nc3ccc(C(=O)NCCc4c[nH]cn4)cc32)cc1`: the inhibition is 7.89% in assay [1]; 1.31% in assay [2]; -0.05% in [3]; 5.71% in [4]; 8.13% in assay [5]; 3.37% in assay [6]. Besides, the inhibition is 6.34% in assay [7]; -1.15% in assay [8]; 4.35% in [9]; 4.17% in assay [10]; 2.64% in assay [11]; -1.35% in [12]. The inhibition is -0.63% in [13]; 2.2% in assay [14]; 4.76% in assay [15]; 1.71% in assay [16]; 2.03% in [17]; -6.38% in assay [18]. Moreover, the results for the inhibition in assay [19] and in assay [20] were -1.44% and -1.35%, respectively.

Regarding `Cc1ccc(C(=O)NC2CCCCC2)cc1-c1ccc(C(=O)NCC2CC2)cc1`, the inhibition in [1] is 0.88%; in assay [2] it was 1.95%; in assay [3], 0.5%; in assay [4], 5.36%; in assay [5] it was 17.4%; in [6], 4.59%. Moreover, the inhibition in assay [7] was 14.2%; in [8], 1.77%; in assay [9], 2.53%; in [10], -0.98%; in assay [11] it was 1.27%; in [12], -2.04%. Moreover, the inhibition in assay [13] is -2.48%; in assay [14], 1.35%; in assay [15] it was -0.53%; in assay [16] it was 1.89%; in assay [17], 1.33%; in assay [18] it was 3.97%. The inhibition in assay [19] was -5.9%; in assay [20] it was -7.61%.

As for `NS(=O)(=O)c1cccc(-c2ccc3c(NC(=O)C4CC4)n[nH]c3c2)c1`, the inhibition in [1] is -0.05%; in assay [2], -0.57%; in assay [3], -6.73%; in [4] it was 6.37%; in assay [5], 9.34%; in assay [6], 1.5%. Further, the inhibition in assay [7] was 5.3%; in assay [8], -0.02%; in assay [9], -0.14%; in assay [10] it was -0.74%; in assay [11] it was -1.58%; in assay [12] it was 1.47%. Moreover, the inhibition in [13] is 1.47%; in assay [14], 2.99%; in assay [15], 3.6%; in [16], 7.35%; in assay [17], 8.71%; in assay [18] it was 1.29%. For the same molecule, the results for the inhibition in assay [19] and in [20] were -3.98% and 0.58%, respectively.

`CC(C)=Cc1cccc2c1/C(=N/Nc1ccc(S(N)(=O)=O)cc1)C(=O)N2`: the inhibition is 2.62% in [1]; -0.98% in [2]; 3.29% in [3]; 0.04% in assay [4]; 1.72% in assay [5]; 0.78% in [6]. Besides, the inhibition in assay [7] is 5.29%; in assay [8], 0.28%; in assay [9], 1.32%; in assay [10] it was -0.48%; in [11] it was -0.16%; in [12], 0.13%. Also, the inhibition was 2.55% in [13]; 0.06% in assay [14]; 1.06% in assay [15]; 0.23% in assay [16]; 1.67% in [17]; 1.78% in assay [18]. In addition, the inhibition came to 3.22% in [19] and 2.28% in assay [20].

With `Nc1ncnc2occ(-c3ccc(NC(=O)Nc4cccc(C(F)(F)F)c4)cc3)c12`, the inhibition came out at 3.6% in assay [1]; 19% in assay [2]; 62.5% in [3]; 16.1% in [4]; 43.4% in assay [5]; 9.18% in [6]. For the same molecule, the inhibition was 41% in assay [7]; 6.92% in [8]; 19.3% in [9]; 7.81% in [10]; 37.5% in assay [11]; 1.49% in assay [12]. Further, the inhibition in [13] was 18.5%; in assay [14] it was 4.75%; in [15], 4.88%; in [16], 1.25%; in assay [17], 4.92%; in assay [18], -1.39%. For the same molecule, the inhibition in [19] is 1.22%; in assay [20] it was 0.57%.

(Values after ChEMBL document CHEMBL1961873, “Compounds: GSK PKIS; Assays: Nanosyn kinase panel” (2012).)
